Assay outcomes deposited in PubChem BioAssay by National Center for Advancing Translational Sciences (NCATS).
Cycloheximide cs – Cycloheximide Counterscreen for Small Molecule Inhibitors of Shiga Toxin; max response, %; hit rate 12% among 300,000; cell reporter, cycloheximide protein synthesis inhibition counterscreen; in the data active = max response mostly above about 13%, no sharp cut-off; inactive = mostly below about 14%; also: read at 38.3 µM for the half of the compounds with a filed dose
Shiga inhibitor – A qHTS for Small Molecule Inhibitors of Shiga Toxin | hit rate 9.2% among 290,000 | Vero cells, Shiga toxin protein synthesis inhibition reporter | inhibition, % at 38.7 µM; in the data active = inhibition mostly above about 28%, no sharp cut-off; inactive = mostly below about 43%
Pf growth 48h – Primary qHTS for delayed death inhibitors of the malarial parasite plastid, 48 hour incubation; P. falciparum luciferase growth in erythrocytes, 48 h; Potency, µM (doses to about 28.7 µM), actives largely listed as inhibitors; hit rate 5.9% among 310,000; AID 504832, 2011
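Compounds are pin-transferred into medium, infected erythrocytes (2% hematocrit, 0.1% parasitemia final) are added, and plates sit one parasite generation at 37 C in 5% CO2. Detection reagent is then added and luminescence measured.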
HCMV inh – qHTS Assay for inhibitors of the human cytomegalovirus (HCMV); HFF cells, HCMV-luciferase reporter, 72 h; active compounds read low; activity change, negative = inhibition, % at 57.5 µM; hit rate 4.5% among 410,000; in the data active = activity change below about -60%; inconclusive = no clear call, values can overlap the other calls; inactive = above about -39%
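Two compound doses tested in HFFs infected with HCMV-luciferase, MOI 1 PFU/cell, 72 h at 37C. Lysate luminescence read with OneGlo; data normalized against buffer-only and 10uM Salinomycin inhibitor controls.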
HCV inhibitor – qHTS Assay for Inhibitors of Hepatitis C Virus (HCV); Huh7.5.1 HCVcc-Cre infection, luciferase reporter, 44 h; Potency, µM (series often up to 41.8 µM), actives largely listed as inhibitors; hit rate 3.4% among 340,000; AID 651820, 2012
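Whole-lifecycle infectious HCVcc-Cre system; cells 1,000/well, compound then virus (~0.5 moi) added 4 h after plating, 44 h culture. Luciferase read 15 sec following 15 min substrate incubation, room temp.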
Pf growth 96h – Primary qHTS for delayed death inhibitors of the malarial parasite plastid, 96 hour incubation; P. falciparum luciferase reporter growth, 96 h; hit rate 6.9% among 320,000; Potency, µM (doses to about 28.7 µM), actives largely listed as inhibitors
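Delayed-death screen, second-generation endpoint: infected erythrocytes, 2% hematocrit, 0.05% parasitemia final; 96 hours at 37 C, 5% CO2; luciferase detection reagent; luminescence decrease equals reduced growth.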
A number is an active result; ! = not confirmed by another sample; [ ] = another dose, or the depositor's remark. An excerpt weighted towards active compounds, which were near 21% of everything screened. Unless noted, calls follow the shape of the dose curve; as a rule, active = well fitted inhibition curve with a large enough effect; inconclusive = small, poorly fitted or top-dose-only effect, or another doubt; inactive = no such curve, though single readings can be large or run the other way.

For Cc1cccc[n+]1CC(=O)/C=C1\N(C)c2ccccc2C1(C)C the results were Cycloheximide cs inactive, Shiga inhibitor inactive, Pf growth 48h 2.9µM, HCMV inh -95, HCV inhibitor inactive and Pf growth 96h 2.9µM.
`O=C(CN(CCc1ccccc1)C(=O)c1csnn1)NC1CCCC1` gave Cycloheximide cs inactive, Shiga inhibitor inactive, Pf growth 48h inactive, HCMV inh inconclusive, HCV inhibitor inactive and Pf growth 96h inactive.
COc1ccccc1/C=N/NS(=O)(=O)c1ccccc1 was read as Cycloheximide cs inactive, Shiga inhibitor inactive, Pf growth 48h inactive[0.00184 µM], HCMV inh inactive, HCV inhibitor inactive and Pf growth 96h inactive.
For c1ccc(-c2noc(CN3CCN(C(c4ccccc4)c4ccccc4)CC3)n2)cc1 the results were Cycloheximide cs inactive, Shiga inhibitor inactive, Pf growth 48h inconclusive, HCMV inh inactive, HCV inhibitor inactive and Pf growth 96h inactive.
`CC(=O)c1ccc(NC(=O)N2CCc3ccccc3C2)cc1` gave Cycloheximide cs 29, Shiga inhibitor 109, Pf growth 48h inactive, HCMV inh inactive, HCV inhibitor inactive and Pf growth 96h inactive.
Screening COc1cccc2sc(NNC(=O)C3=COCCO3)nc12 returned Cycloheximide cs 40, Shiga inhibitor 87, Pf growth 48h inactive, HCMV inh inconclusive, HCV inhibitor inconclusive and Pf growth 96h inactive.
CN(Cc1nccs1)C(=O)C1CCC(=O)N(CCCc2ccccc2)C1 (configuration not stated) was read as Cycloheximide cs inactive, Shiga inhibitor inactive, Pf growth 48h inactive, HCMV inh inactive, HCV inhibitor inactive and Pf growth 96h inconclusive.
Screening Cc1cccn2c(=O)cc(COc3cccc(NC(=O)COc4ccc(F)cc4)c3)nc12 returned HCMV inh -90.
Screening CC(C)Oc1ccc(S(=O)(=O)N2CCOCC2)cc1NC(=O)c1cc([N+](=O)[O-])ccc1N1CCOCC1 returned Pf growth 48h 13µM, HCMV inh inactive, HCV inhibitor inconclusive and Pf growth 96h 12µM.
CCn1ccc2cc(S(=O)(=O)N3CCCN(C(=O)NCC(=O)OC)CC3)ccc21 was read as HCMV inh inactive.
CCN(CC)C(=O)c1sc2c(c1C)c(=O)n(CCc1ccccc1)c(=O)n2Cc1cc(C)ccc1C was read as HCMV inh inactive.
For c1ccc(-c2nc3cccnc3nc2-c2ccccc2)cc1 the results were HCMV inh inactive and HCV inhibitor inactive.
O=C(OC1CCc2ccccc2C1=O)c1ccccc1O (configuration not stated) was read as Cycloheximide cs 41, Shiga inhibitor 90, Pf growth 48h inactive, HCMV inh inactive and HCV inhibitor inactive.
`Cc1ccc(S(=O)(=O)Nc2cnc3ccccc3c2)cc1` gave Cycloheximide cs inactive, Shiga inhibitor inactive, Pf growth 48h inactive, HCMV inh inactive, HCV inhibitor inconclusive and Pf growth 96h inconclusive.
Screening CC(C)C(C(=O)NC(C)(C)C)N(CCN1CCOCC1)C(=O)CNS(=O)(=O)c1ccccc1 (configuration not stated) returned Cycloheximide cs inactive, Shiga inhibitor inactive, Pf growth 48h inactive, HCMV inh inactive, HCV inhibitor inactive and Pf growth 96h 1.9µM.
Screening O=c1[nH]cnc2c1ncn2-c1ccc(N(CCO)CCO)cc1 returned HCMV inh inactive and HCV inhibitor inactive.
`CCCn1nnc(NC(=S)NC(=O)c2ccc(-c3ccc(Br)cc3)o2)n1` gave Cycloheximide cs inactive, Shiga inhibitor inactive, Pf growth 48h inactive, HCMV inh inactive, HCV inhibitor inactive and Pf growth 96h inconclusive.
COc1cccc(Nc2nccc3[nH]c(-c4cccc(C(C)C)c4)nc23)c1 was read as HCMV inh inactive.
For CCCCOc1ccc(-c2nn(-c3ccccc3)cc2C2NC(=O)NC(C)=C2C(=O)OCC)cc1 (configuration not stated) the results were HCMV inh inactive.
Screening Cc1cc(Cl)n2ncc(-c3ccccc3)c2n1 returned Cycloheximide cs 57, Shiga inhibitor 62, Pf growth 48h inactive, HCMV inh inconclusive, HCV inhibitor inconclusive and Pf growth 96h inactive.
Screening OC(Cc1nc2ccccc2[nH]1)c1ccccc1Cl (configuration not stated) returned Cycloheximide cs 49, Shiga inhibitor 107, Pf growth 48h inactive, HCMV inh inactive, HCV inhibitor inactive and Pf growth 96h inconclusive.
Screening CC(=O)Nc1cc(C(F)(F)F)ccc1OCCOc1ccccc1 returned HCMV inh inactive and HCV inhibitor 10µM.
CCOC(=O)c1ccc(-c2ccc(CO)o2)cc1 was read as Cycloheximide cs 34, Shiga inhibitor 84, Pf growth 48h inactive, HCMV inh inactive, HCV inhibitor inactive and Pf growth 96h inactive.
NC(=O)C1(N2CCCCC2)CCN(C(=S)Nc2cc(F)cc(F)c2)CC1 was read as Cycloheximide cs inactive, Shiga inhibitor inactive, Pf growth 48h inactive, HCMV inh -64, HCV inhibitor inactive and Pf growth 96h inactive.
Screening C/C(=N\NC(=O)c1ccc(F)cc1)c1cccc(NC(=O)c2cccc(F)c2)c1 returned Cycloheximide cs 15.6, Shiga inhibitor 35.1, Pf growth 48h inconclusive, HCMV inh inactive, HCV inhibitor inconclusive and Pf growth 96h inactive.
For COc1ccc(-c2noc(CCCC(=O)N3CCOCC3)n2)cc1 the results were Cycloheximide cs inactive, Shiga inhibitor inactive, Pf growth 48h inactive, HCMV inh inactive, HCV inhibitor inactive and Pf growth 96h inactive.
Screening O=C(O)C1CC(c2cccc(Br)c2)=NO1 (configuration not stated) returned Cycloheximide cs inactive, Shiga inhibitor inactive, Pf growth 48h inactive, HCMV inh inactive and HCV inhibitor inactive.
`COc1ccc(-c2nn3c(-c4ccco4)nnc3s2)cc1OC` gave Cycloheximide cs inactive, Shiga inhibitor inactive, Pf growth 48h inconclusive, HCMV inh inactive, HCV inhibitor inactive and Pf growth 96h inactive.
`Cc1cc(C)c(/C=C/c2onc(C)c2S(=O)(=O)N2CCC(C(=O)NCc3ccccc3Cl)CC2)c(C)c1` gave HCMV inh inactive.
CC1=NN(C(C#N)c2ccccc2C)C(c2ccccc2)C1 (configuration not stated) was read as Cycloheximide cs inactive, Shiga inhibitor inactive, Pf growth 48h inactive, HCMV inh inactive, HCV inhibitor inactive and Pf growth 96h inactive.
